Test results: PMC11062922 (Nature Chemical Biology, 2023)
Like-named read-outs stand apart in the source and are kept apart here.

How the values were obtained:
AAK1 = test system: AAK1; set-up: species or system human, MV4-11 + K-562 + COLO205 + SK-N-BE2 + OVCAR-8; conditions: read-out: apparent Kd, n = 1
CLK1 = test system: CLK1; set-up: species or system human, MV4-11 + K-562 + COLO205 + SK-N-BE2 + OVCAR-8; conditions: read-out: apparent Kd, compound concentrations: 100 nM and 1000 nM (sheet 'Samples'), n = 1
CLK4 = test system: CLK4; set-up: species or system human, MV4-11 + K-562 + COLO205 + SK-N-BE2 + OVCAR-8; conditions: read-out: apparent Kd, compound concentrations: 100 nM and 1000 nM (sheet 'Samples'), n = 1
CSNK2A1;CSNK2A3 = test system: CSNK2A1;CSNK2A3; set-up: species or system human, MV4-11 + K-562 + COLO205 + SK-N-BE2 + OVCAR-8; conditions: read-out: apparent Kd, compound concentrations: 100 nM and 1000 nM (sheet 'Samples'), n = 1
CSNK2A2 = test system: CSNK2A2; set-up: species or system human, MV4-11 + K-562 + COLO205 + SK-N-BE2 + OVCAR-8; conditions: read-out: apparent Kd, compound concentrations: 100 nM and 1000 nM (sheet 'Samples'), n = 1
Q6ZSR9 = Q6ZSR9 (human, UniProt Q6ZSR9); set-up: species or system MV4-11 + K-562 + COLO205 + SK-N-BE2 + OVCAR-8; conditions: read-out: apparent Kd, compound concentrations: 100 nM and 1000 nM (sheet 'Samples'), n = 1
Q6ZSR9, sequence (Q6ZSR9 whole entry, looked up): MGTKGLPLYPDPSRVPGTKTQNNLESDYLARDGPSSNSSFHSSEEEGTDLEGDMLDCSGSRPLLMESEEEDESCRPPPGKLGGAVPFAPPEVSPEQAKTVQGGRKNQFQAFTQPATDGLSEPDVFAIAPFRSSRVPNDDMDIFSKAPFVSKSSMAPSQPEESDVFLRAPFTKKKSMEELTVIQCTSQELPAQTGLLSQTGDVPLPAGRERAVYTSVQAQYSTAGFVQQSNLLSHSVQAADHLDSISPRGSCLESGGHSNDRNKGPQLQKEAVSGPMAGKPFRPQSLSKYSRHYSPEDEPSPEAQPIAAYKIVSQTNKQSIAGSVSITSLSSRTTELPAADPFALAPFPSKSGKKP

GAK = test system: GAK; set-up: species or system human, MV4-11 + K-562 + COLO205 + SK-N-BE2 + OVCAR-8; conditions: read-out: apparent Kd, n = 1
ABL1 = test system: ABL1; set-up: species or system human, MV4-11 + K-562 + COLO205 + SK-N-BE2 + OVCAR-8; conditions: read-out: apparent Kd, n = 1
ABL2 = test system: ABL2; set-up: species or system human, MV4-11 + K-562 + COLO205 + SK-N-BE2 + OVCAR-8; conditions: read-out: apparent Kd, n = 1
ACVR1B = test system: ACVR1B; set-up: species or system human, MV4-11 + K-562 + COLO205 + SK-N-BE2 + OVCAR-8; conditions: read-out: apparent Kd, n = 1
BCR = test system: BCR; set-up: species or system human, MV4-11 + K-562 + COLO205 + SK-N-BE2 + OVCAR-8; conditions: read-out: apparent Kd, n = 1
FYN = test system: FYN; set-up: species or system human, MV4-11 + K-562 + COLO205 + SK-N-BE2 + OVCAR-8; conditions: read-out: apparent Kd, n = 1
HCK = test system: HCK; set-up: species or system human, MV4-11 + K-562 + COLO205 + SK-N-BE2 + OVCAR-8; conditions: read-out: apparent Kd, n = 1
LCK = test system: LCK; set-up: species or system human, MV4-11 + K-562 + COLO205 + SK-N-BE2 + OVCAR-8; conditions: read-out: apparent Kd, n = 1
PTK6 = test system: PTK6; set-up: species or system human, MV4-11 + K-562 + COLO205 + SK-N-BE2 + OVCAR-8; conditions: read-out: apparent Kd, n = 1
RET = test system: RET; set-up: species or system human, MV4-11 + K-562 + COLO205 + SK-N-BE2 + OVCAR-8; conditions: read-out: apparent Kd; compound concentrations:100 nM and 1000 nM (sheet 'Samples'); n = 1
RIPK2 = test system: RIPK2; set-up: species or system human, MV4-11 + K-562 + COLO205 + SK-N-BE2 + OVCAR-8; conditions: read-out: apparent Kd, n = 1
RIPK3 = test system: RIPK3; set-up: species or system human, MV4-11 + K-562 + COLO205 + SK-N-BE2 + OVCAR-8; conditions: read-out: apparent Kd, n = 1
TNK1 = test system: TNK1; set-up: species or system human, MV4-11 + K-562 + COLO205 + SK-N-BE2 + OVCAR-8; conditions: read-out: apparent Kd, n = 1
YES1 = test system: YES1; set-up: species or system human, MV4-11 + K-562 + COLO205 + SK-N-BE2 + OVCAR-8; conditions: read-out: apparent Kd, n = 1
[1] = compound concentrations:100 nM and 1000 nM (sheet 'Samples')

Compound: NC1=NC(=O)/C(=C/c2ccc3ncccc3c2)S1 [RO4569139-000]
- potency estimated from few doses (AAK1; compound concentrations: 100 nM and 1000 nM (sheet 'Samples'), CATDS: 6.8889261451454395E-2): 1710 nM
- potency estimated from few doses (CLK1; CATDS: 0.136614362929): 259 nM
- potency estimated from few doses (CLK4; CATDS: 7.4487877667225894E-2): 1260 nM
- potency estimated from few doses (CSNK2A1;CSNK2A3; CATDS: 0.13735026532766101): 256 nM
- potency estimated from few doses (CSNK2A2; CATDS: 0.14765038324125301): 222 nM
- potency estimated from few doses (Q6ZSR9; CATDS: 7.6885749429296102E-2): 1130 nM

Compound: COc1ccc(CNC(=O)NC2CCN(c3ccnc(Nc4cc(OC)c(OC)c(OC)c4)n3)C2)cc1 (centres unmarked) [GSK1379748A]
- potency estimated from few doses (AAK1; compound concentrations: 100 nM and 1000 nM (sheet 'Samples'), CATDS: 0.347671640618193): 1680 nM
- potency estimated from few doses (Q6ZSR9; CATDS: 0.34499454920455003): 1710 nM

Compound: Nc1nc(-c2cccnc2)c(-c2ccnc3ccccc23)s1 [GW684083X]
- potency estimated from few doses (AAK1; [1]): 1960 nM
- potency estimated from few doses (GAK; [1]): 1430 nM

Compound: COc1ccccc1CNC1=NC(=O)/C(=C/c2ccc3ncccc3c2)S1 [RO4503315-000]
- potency estimated from few doses (AAK1; compound concentrations: 100 nM and 1000 nM (sheet 'Samples'), CATDS: 7.6030940071323702E-2): 908 nM
- potency estimated from few doses (CLK1; CATDS: 0.30628277203205201): 30.8 nM
- potency estimated from few doses (CLK4; CATDS: 0.47450505844259699): 14.8 nM
- potency estimated from few doses (CSNK2A1;CSNK2A3; CATDS: 0.129899516900844): 197 nM
- potency estimated from few doses (CSNK2A2; CATDS: 0.121862828094444): 231 nM
- potency estimated from few doses (Q6ZSR9; CATDS: 7.7270195347091397E-2): 858 nM

Compound: CCN(CC)CCOc1ccc(Nc2ncc3cc(-c4c(Cl)cccc4Cl)c(=O)n(C)c3n2)cc1 [SB-601273]
- potency estimated from few doses (ABL1; [1]): 72.7 nM
- potency estimated from few doses (ABL2; [1]): 8.98 nM
- potency estimated from few doses (ACVR1B; [1]): 170 nM
- potency estimated from few doses (BCR; [1]): 5.53 nM
- potency estimated from few doses (FYN; [1]): 130 nM
- potency estimated from few doses (GAK; [1]): 55.4 nM
- potency estimated from few doses (HCK; [1]): 299 nM
- potency estimated from few doses (LCK; [1]): 39 nM
- potency estimated from few doses (PTK6; [1]): 224 nM
- potency estimated from few doses (RET): 167 nM
- potency estimated from few doses (RIPK2; [1]): 19.4 nM
- potency estimated from few doses (RIPK3; [1]): 765 nM
- potency estimated from few doses (TNK1; [1]): 631 nM
- potency estimated from few doses (YES1; [1]): 80.1 nM

Compound: Cc1nn(C)c2cc(N(C)c3ccnc(Nc4cccc(S(N)(=O)=O)c4)n3)ccc12.Cl [GW770220A]
- potency estimated from few doses (AAK1; compound concentrations: 100 nM and 1000 nM (sheet 'Samples'), CATDS: 0.34831040930344798): 632 nM
- potency estimated from few doses (Q6ZSR9; CATDS: 0.39212964610314199): 507 nM

Compound: CS(=O)(=O)Cc1ccc(Nc2nccc(-c3c(-c4cccc(NC(=O)C5CCCCC5)c4)nn4ncccc34)n2)cc1 [GSK350559A]
- potency estimated from few doses (RET): 1370 nM
- potency estimated from few doses (RIPK3; [1]): 1130 nM
- potency estimated from few doses (TNK1; [1]): 261 nM
- potency estimated from few doses (YES1; [1]): 461 nM

Compound: COc1ccc(-c2nc3n(c2-c2ccncc2)CCC3)cc1.COc1ccc(-c2nc3n(c2-c2ccncc2)CCC3)cc1.O=S(=O)(O)O.O=S(=O)(O)O [SKF-104493-B2]
- potency estimated from few doses (ACVR1B; compound concentrations: 100 nM and 1000 nM (sheet 'Samples'), CATDS: 0.14344642008730599): 1030 nM

Compound: CN(C)Cc1ccc(-c2ccc3c(Nc4ccc(Oc5ccccn5)cc4)ccnc3c2)o1 [GW567148X]
- potency estimated from few doses (ABL1; compound concentrations: 100 nM and 1000 nM (sheet 'Samples'), CATDS: 2.6696820742308999E-2): 474 nM
- potency estimated from few doses (ABL2; compound concentrations: 100 nM and 1000 nM (sheet 'Samples'), CATDS: 2.2474655179730001E-2): 716 nM
- potency estimated from few doses (BCR; compound concentrations: 100 nM and 1000 nM (sheet 'Samples'), CATDS: 2.3050499166144999E-2): 671 nM
- potency estimated from few doses (CLK1; CATDS: 1.75413407111282E-2): 1550 nM
- potency estimated from few doses (FYN; compound concentrations: 100 nM and 1000 nM (sheet 'Samples'), CATDS: 2.9409133210556101E-2): 385 nM
- potency estimated from few doses (GAK; compound concentrations: 100 nM and 1000 nM (sheet 'Samples'), CATDS: 2.37556853543167E-2): 622 nM
- potency estimated from few doses (HCK; compound concentrations: 100 nM and 1000 nM (sheet 'Samples'), CATDS: 0.14804740289448201): 30.7 nM
- potency estimated from few doses (LCK; compound concentrations: 100 nM and 1000 nM (sheet 'Samples'), CATDS: 3.1046843535100802E-2): 345 nM
- potency estimated from few doses (PTK6; compound concentrations: 100 nM and 1000 nM (sheet 'Samples'), CATDS: 5.2806540733476098E-2): 134 nM
- potency estimated from few doses (RIPK2; compound concentrations: 100 nM and 1000 nM (sheet 'Samples'), CATDS: 9.2431358445575804E-2): 57.7 nM
- potency estimated from few doses (RIPK3; compound concentrations: 100 nM and 1000 nM (sheet 'Samples'), CATDS: 2.29584105489756E-2): 678 nM
- potency estimated from few doses (TNK1; compound concentrations: 100 nM and 1000 nM (sheet 'Samples'), CATDS: 3.2421651582332497E-2): 316 nM
- potency estimated from few doses (YES1; compound concentrations: 100 nM and 1000 nM (sheet 'Samples'), CATDS: 6.4400674253028201E-2): 97.8 nM

Compound: CN1CCN(Cc2ccc(-c3ccc4c(Nc5ccc(Oc6ccccn6)cc5)ccnc4c3)o2)CC1 [GW567140X]
- potency estimated from few doses (ABL1; compound concentrations: 100 nM and 1000 nM (sheet 'Samples'), CATDS: 9.3195013096343204E-2): 147 nM
- potency estimated from few doses (FYN; compound concentrations: 100 nM and 1000 nM (sheet 'Samples'), CATDS: 4.4615082678796297E-2): 675 nM
- potency estimated from few doses (GAK; compound concentrations: 100 nM and 1000 nM (sheet 'Samples'), CATDS: 3.56871929379163E-2): 1320 nM
- potency estimated from few doses (HCK; compound concentrations: 100 nM and 1000 nM (sheet 'Samples'), CATDS: 0.15093661180131901): 68.5 nM
- potency estimated from few doses (LCK; compound concentrations: 100 nM and 1000 nM (sheet 'Samples'), CATDS: 4.8128660017474401E-2): 557 nM
- potency estimated from few doses (PTK6; compound concentrations: 100 nM and 1000 nM (sheet 'Samples'), CATDS: 6.5275116077435802E-2): 284 nM
- potency estimated from few doses (RIPK2; compound concentrations: 100 nM and 1000 nM (sheet 'Samples'), CATDS: 0.141504972954966): 75.4 nM
- potency estimated from few doses (RIPK3; compound concentrations: 100 nM and 1000 nM (sheet 'Samples'), CATDS: 4.8755783013644902E-2): 540 nM
- potency estimated from few doses (YES1; compound concentrations: 100 nM and 1000 nM (sheet 'Samples'), CATDS: 6.0479326827192301E-2): 332 nM
